VACV Venus inh: qHTS for Stage-Specific Inhibitors of Vaccinia Orthopoxvirus: Venus Reporter Primary qHTS. Vaccinia virus Venus reporter expression, fluorescence. AID 720580, 2013. Potency, µM (top dose mostly 36.5 µM), usual class: inhibitors. actives 0.46% (n = 330,000); calls by dose curve; tested in A549 cells; note: nearly all actives have a fitted effect of over 30% in size
FMDV antiviral: High Throughput Screening for Foot and Mouth Disease Virus Antivirals. FMDV antiviral cell-based qHTS. Potency, µM (highest dose often 57.9 µM), hits mostly inhibitors. actives 1.2% (n = 410,000); calls by dose curve; tested in HEK293T cells; note: read-out not given here; nearly all actives have a fitted effect of over 45% in size
Lassa entry inh: qHTS for Inhibitors of binding or entry into cells for Lassa Virus; Lassa virus pseudotype entry inhibition, cell reporter; Potency, µM (titrated, usually from 37.9 µM), hits mostly inhibitors; actives 1.2% (n = 300,000); AID 540256, 2011; calls by dose curve; tested in HEK293 cells; note: nearly all actives have a fitted effect of over 50% in size
VACV mCherry inh: qHTS for Stage-Specific Inhibitors of Vaccinia Orthopoxvirus: mCherry Reporter Primary qHTS. Vaccinia virus mCherry reporter infection, fluorescence. Potency, µM (titrated, usually from 36.5 µM), hits mostly inhibitors. actives 0.63% (n = 310,000); calls by dose curve; tested in A549 cells; note: nearly all actives have a fitted effect of over 35% in size
Sm TGR inh: qHTS Assay for the Inhibitors of Schistosoma Mansoni Peroxiredoxins; Schistosoma mansoni thioredoxin glutathione reductase (TGR), Q962Y6; purified TGR, DTNB reduction, TNB absorbance 405 nm; Potency, µM (series often up to 114 µM), hits mostly inhibitors; actives 3% (n = 360,000); active = well fitted inhibition curve with a large enough effect; inconclusive = small, poorly fitted or top-dose-only effect; inactive = no such curve, though single readings can be large or run the other way; note: nearly all actives have a fitted effect of over 60% in size
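Kinetic colorimetric format: TGR-catalysed, NADPH-driven DTNB reduction monitored via TNB absorbance. Enzyme dispensed at 20 nM; compound exposure 15 min at room temperature before reaction start.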
Marburg entry inh: qHTS for inhibitors of binding or entry into cells for Marburg Virus; Marburg virus pseudotyped entry inhibition, cell reporter; actives 1.8% (n = 300,000); AID 540276, 2011; Potency, µM (highest dose often 37.8 µM), actives largely listed as inhibitors; calls by dose curve; tested in HEK293 cells
A number is an active result; . = inactive; ? = inconclusive; / = not tested or not shown; ! = not active in a repeat; [ ] = dose if it differs, or a comment. Most compounds without a hit are left out; they make up all but 5.4% or so of the library.

SMILES	VACV Venus inh	FMDV antiviral	Lassa entry inh	VACV mCherry inh	Sm TGR inh	Marburg entry inh
CC(C)c1ccc(C2CC(=O)N3CN(C)CSC3=C2C#N)cc1 (stereo not drawn)	.	.	/	.	.	.
Cc1cc(C)cc(N2C(=O)CSC23C(=O)N(Cc2c(F)cccc2Cl)c2ccccc23)c1 (stereo not drawn)	.	.	?	.	.	/
O=C(CSc1cn(CC(=O)N2CCCCC2)c2ccccc12)Nc1ccc(C(F)(F)F)cc1	.	.	.	.	.	/
Cc1ccc(Cn2c(CNC(=O)Cc3cccc([N+](=O)[O-])c3)nc3cccnc32)cc1	.	.	.	.	.	/
CC(C)NC(=O)CN1CCN(C(=O)CCl)CC1	10µM	.	.	13µM	?	.
COC(=O)[C@@H]1CCCN1C(=O)c1cnn(-c2ncc3c(n2)-c2ccccc2CCC3)c1C1CC1	.	.	/	.	/	/
COc1ccc(N2CCN(C(=O)C3CCN(S(=O)(=O)c4cnc[nH]4)CC3)CC2)cc1	.	.	?	.	.	.
COc1ccccc1C(=O)Nc1ccc2c(c1)OCCO2	.	.	?	/	.	?
COC(=O)C1=C(C(=O)OC)[C@@H]2Nc3ccccc3[C@@]23C[C@@H](C(=O)OC)N(C(=O)NC(C)(C)C)C3=N1	/	/	/	/	/	.
Cc1ccc(/C=C/c2onc(C)c2S(=O)(=O)N2CCC(C(=O)N(CCC(C)C)Cc3ccco3)CC2)cc1	.[7.34 µM]	.	.	.[7.34 µM]	.	/
Cc1cc(C)c(NC(=O)CN2C(=O)c3cccnc3Oc3ccc(C)cc32)c(C)c1	.	.	.	.	.	/
c1ccc(COc2ccc(OCCN3CCCC3)cc2)cc1	.	.	.	.	.	?
COc1ccc(/C=C2\C(=O)N(c3c(Cl)cc(Cl)cc3Cl)N=C2NC(=O)c2cccc([N+](=O)[O-])c2)cc1	.	11.2µM	.	.	.	.
COC(=O)N[C@@H](c1ccccc1)[C@]1(C(C)=O)CCCC1=O	/	/	/	/	/	.
CN(c1cc2c(c3c1ccn3C)C1CCC2O1)C(C)(C)C (stereo not drawn)	/	/	3.53µM	/	/	/
CC(C)c1ccc(/C=C/C(=O)Nc2ccc(CN3CCOCC3)cc2)cc1	.	28µM	?	.	.	.
Cn1c(=O)c2c(nc(Br)n2Cc2ccc3ccccc3c2)n(C)c1=O	/	14µM	.	/	.[11.4 µM]	.
O=C(Nc1nc2c(F)cc(F)cc2s1)c1ccc([N+](=O)[O-])o1	10µM	.	/	13µM	.	/
O=C(Nc1nc(-c2ccccc2)cs1)c1ccco1	.	.	.	.	.	.
COc1cc(OC)cc(-c2nnc(SCC(=O)c3ccc([N+](=O)[O-])cc3)o2)c1	.	.	.	.	.	?
CC1(C)CC(N2CCN(CCO)CC2)=CC(=S)N1	.	.	/	.	40µM	/
Cc1nc([N+](=O)[O-])c(Br)n1CC(=O)c1ccc2ccccc2c1	1.6µM	22µM	?	1.1µM	14µM	18µM
CCC(Sc1nc(-c2ccccc2)[nH]c1S(=O)(=O)c1ccc(C)cc1)C(=O)O (stereo not drawn)	.	.	.	.	?	.
Clc1ccccc1CNc1ncnc2c1c(-c1ccccc1)cn2-c1ccccc1	.	.	.	.	.	/
Clc1cnc(Oc2ccc(Oc3ncc(Cl)cc3Cl)cc2)c(Cl)c1	.	.	?	.	.	1µM!
SMILES	VACV Venus inh	FMDV antiviral	Lassa entry inh	VACV mCherry inh	Sm TGR inh	Marburg entry inh
O=C(/C=C/c1ccco1)Nc1ccc(F)cc1	.	.	.	.	7.1µM	/
CCCC(=O)NC(c1ccccc1Cl)c1ccc2cccnc2c1O (stereo not drawn)	?	.	?	1µM	.	0.89µM
COc1cccc(CNc2nc3cc(-c4cnn(Cc5ccccc5)c4)sc3c(=O)n2C)c1	?	14.1µM	/	.	/	/
S=c1sc2c(Cl)ncnc2n1-c1ccccc1	/	?	23.1µM	/	3.16µM	23.1µM
CC(=O)N(CCC(Cc1ccccc1)c1ccco1)Cc1ccco1 (stereo not drawn)	/	?	/	/	22.4µM	/
COc1ccc2ccccc2c1CN1CCOc2ccc(CN3CCN(CCO)CC3)cc2C1	.	.	/	.	/	/
O=C(COC(=O)c1cc(-c2cccs2)nc2ccccc12)NCc1ccco1	.	.	.	.	40µM	.
COc1ccc(/C=C2\SC(=S)N(CCCC(=O)N3CCN(C)CC3)C2=O)cc1	.	.	?	.	.	?
COc1ccccc1N1CCN(C(c2ccc(N(C)C)cc2)c2nnnn2CCc2ccccc2)CC1 (stereo not drawn)	.	.	?	.	40µM	?
Cc1ccc(NC(=O)c2ccc(OCC3CCCO3)cc2)nc1 (stereo not drawn)	.	?	?	.	.	?
O=C(CN(c1cccc(C(F)(F)F)c1)S(=O)(=O)c1ccc(Cl)c([N+](=O)[O-])c1)NCc1ccccc1	.	.	?	.	.	23µM
COc1ccc(CNc2nc3c(c(=O)n(C)c(=O)n3C)n2Cc2ccccc2Cl)cc1	.	.	?	.	.	.
CCCCCCCc1cc2ccccc2c2c(C(C)=O)c(-c3ccccc3)c(C(=O)OC)n12	/	/	?	/	/	.
CC1(C)[C@H]2CC[C@]1(C)[C@H](OC(=O)CC(=O)O)C2	/	/	/	/	/	.
CC(=O)c1ccccc1NC(=O)COC(=O)/C(=C/c1ccccc1)n1nnnc1C	.	22µM	?	.	?	?
O=C(NC1CCC(O)CC1)c1ccc(-c2ccc([N+](=O)[O-])cc2)o1 (stereo not drawn)	/	.	/	/	1.4µM	/
COC(=O)c1ccc2nc(NC(=O)CSCC(=O)OCC(=O)c3ccccc3)sc2c1	.	.	.	.	.	.
COc1ccccc1N(C)S(=O)(=O)c1ccc(C(=O)N(C)Cc2ccc(OC(F)F)cc2)cc1	?	35.5µM	?	.	.	11.2µM
CCc1nn2cc(-c3ccccc3)nc2s1	/	.	8.2µM	/	.	18µM
Cc1cc(C)c(NC(=O)/C(=C/c2ccco2)c2ccccc2)c(C)c1	.	.	.	.	25µM	.
CC1CCN(Cc2c(O)ccc3c2O/C(=C\c2ccco2)C3=O)CC1	.	.	.	.	1µM	.
COc1cc(NC(=O)c2cc([N+](=O)[O-])ccc2NC(=O)CNCc2ccccn2)cc(OC)c1	.	?	11µM	.	.	.
CCN1CCCC1CNC(=O)c1cnn(-c2nccc(-c3cccs3)n2)c1C1CC1 (stereo not drawn)	.	.	/	.	/	/
Cn1cnnc1Sc1ccc(CN2CCOc3ccc(C4=CCCCC4)cc3C2)o1	.	.	/	.	/	/
CCc1ccc(/C=C2\SC(=S)N(CCCC(=O)N3CCN(C)CC3)C2=O)cc1	28µM	.	/	?	/	/

Screening data from PubChem BioAssay.
